In PubChem BioAssay (Tox21):
A number with no mark means an inactive call. Records with an inconclusive call do not appear. Entries that show only a call come without a potency. Activity calls are given as the source filed them. Unless noted, calls follow the shape of the full dose curve.

Columns and labels:
[1] = Nuclear factor erythroid 2-related factor 2/antioxidant responsive element (Nrf2/ARE) small molecule agonists: luciferase reporter gene qHTS assay in human keratinocytes (AID 1919969); also: nearly all actives have a fitted effect of over 35% in size; also: potency is read from the fitted curve at half-maximal effect
[2] = target: Gonadotropin-releasing hormone receptor (Homo sapiens) (UniProt P30968); test: Human gonadotropin-releasing hormone receptor (GnRHR) small molecule agonists, calcium flux assay in GnRHR-HEK293 cells (AID 1920063); also: nearly all actives have a fitted effect of over 35% in size
Outline: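 GnRHR-HEK293, 1500 cells/well, 18 h 37 C/5% CO2; Ca dye 1 h 37 C; cpd pinned (DMSO), agonist mode; kinetic FL 480/540, 3 min, 1 s reads; 15 conc, n=3.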

[3] = target: KiSS-1 receptor (Homo sapiens) (UniProt Q969F8); test: Human kisspeptin (KISS1R) small molecule agonists, calcium flux assay in KISS1R-HEK293 cells (AID 1920064; active = well fitted activation curve with a large enough effect in the repeat runs)
Outline: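 Stable human KISS1R HEK293 line; 18 h plating, 37 C/5% CO2; calcium dye 1 h 37 C; compound pin transfer; kinetic fluorescence Ex/Em 480/540, 3 min.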

[4] = G protein-coupled receptor (GPCR) small molecule agonists, calcium flux assay: HEK293 wild type cell line counter screen (AID 1920065)
Outline: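 Kinetic fluorescence at Ex/Em 480/540, recorded every second over 3 min, served as the read-out after compound addition. Each compound was tested at 15 concentrations in triplicate on cells pre-loaded with calcium dye for 1 h.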

[5] = p53 small molecule agonists, cell-based qHTS assay with human liver microsomes (AID 1963577);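 also: p53 response element beta-lactamase reporter cells with liver microsomes plus NADPH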
Outline: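 16 h, 37 C exposure of p53RE-bla cells to compounds with human liver microsomes and NADPH (0.5 mg/mL final each); detection via LiveBLAzer mixture, 2 h dark at room temperature.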

[6] = p53 small molecule agonists, cell-based qHTS assay with rat liver microsomes (AID 1963578)
Outline: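 With rat liver microsomes and NADPH present (0.5 mg/mL final each), p53RE-bla cells are treated with compound for 16 h at 37 C. LiveBLAzer detection mixture is then applied for 2 h at room temperature in the dark.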

[7] = p53 small molecule agonists, cell-based qHTS assay with human liver microsomes: qHTS cell viability counter screen (AID 1963579); also: nearly all actives have a fitted effect of over 45% in size
Outline: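 In this multiplexed counter screen, the reporter plates were subsequently treated with CellTiter-Glo so that cell viability, reflected by luminescence, could be recorded for p53RE-bla cells dosed 16 h with compounds under microsomal activation (HLM and NADPH).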

[8] = p53 small molecule agonists, cell-based qHTS assay with rat liver microsomes: qHTS cell viability counter screen (AID 1963580); also: nearly all actives have a fitted effect of over 45% in size
Outline: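 Viability is assessed in parallel with the p53 reporter read: HCT-116 p53RE-bla cells receive compounds plus rat microsomes and NADPH (0.5 mg/mL final apiece), incubate 16 h at 37 C, and then CellTiter-Glo luminescence is recorded.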

[9] = p53 small molecule agonists, cell-based qHTS assay: qHTS cell viability counter screen (AID 1963581); also: nearly all actives have a fitted effect of over 45% in size
Outline: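 HCT-116 p53RE-bla cells, 4,000/well, plated 5 h before compound pin transfer; 16 h at 37 C; bla substrate 2 h RT; then CellTiter-Glo, 30 min RT, luminescence.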

[10] = p53 small molecule agonists, cell-based qHTS assay (AID 1963582; active = well fitted activation curve with a large enough effect in the signal ratio in the repeat runs, not every such curve was filed as active; the % refers to the signal ratio; also: potency is read from the fitted curve at half-maximal effect)
Outline: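 Reporter line: p53RE-bla. Pre-incubation 5 h, 37 C, 5% CO2; compound (DMSO, pin tool) 16 h, 37 C; B/G FRET substrate 2 h RT; fluorescence intensity read.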

[11] = target: 5-hydroxytryptamine receptor 2A (Homo sapiens) (UniProt P28223); test: 5-hydroxytryptamine receptor 2A (HTR2A) small molecule antagonists, cell-based qHTS assay (AID 1963586); also: nearly all actives have a fitted effect of over 45% in size
Outline: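 Antagonist-mode intracellular calcium assay: DOI (4 nM) added after 5 min compound pre-incubation at room temperature to dye-loaded HTR2A-CHO cells. Fluorescence followed for 3 min, sampled every second.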

[12] = target: 5-hydroxytryptamine receptor 2A (Homo sapiens) (UniProt P28223); test: 5-hydroxytryptamine receptor 2A (HTR2A) small molecule agonists, cell-based qHTS assay (AID 1963587); also: nearly all actives have a fitted effect of over 30% in size
Outline: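 CHO cells stably expressing human HTR2A, plated 18 h, loaded with calcium dye 1 h at 37 C. Agonist mode: compounds added and intracellular calcium fluorescence recorded kinetically for 2 min at 1 sec intervals.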

[13] = target: Muscarinic acetylcholine receptor M1 (Homo sapiens) (UniProt P11229); test: Cholinergic receptor muscarinic 1 (CHRM1) small molecule antagonists, cell-based qHTS assay (AID 1963588); also: nearly all actives have a fitted effect of over 40% in size
Outline: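 CHRM1-CHO calcium-flux assay, antagonist mode. Cells were seeded 18 h, dye-loaded 1 h at 37 C and given compound for 5 min at RT, then acetylcholine was added at 50nM. FDSS fluorescence was read 3 min; 15 concentrations, three runs.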

[14] = target: Muscarinic acetylcholine receptor M1 (Homo sapiens) (UniProt P11229); test: Cholinergic receptor muscarinic 1 (CHRM1) small molecule agonists, cell-based qHTS assay (AID 1963589); also: nearly all actives have a fitted effect of over 35% in size
Outline: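 Human M1 in stable CHO line; 18 h plating, 1 h dye load 37 C; cpd added (agonist mode); Ca2+ fluorescence kinetic read, 1 s intervals; 15 conc, 3 runs.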

[15] = cAMP Responsive Elements (CRE) small molecule antagonists, cell-based qHTS assay (AID 1963591; active = well fitted inhibition curve with a large enough effect in the signal ratio in the repeat runs, not every such curve was filed as active; the % refers to the signal ratio)
Outline: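 Beta-lactamase reporter read by FRET substrate (LiveBLAzer B/G) after 2 h at room temperature. CRE-bla HEK293T cells had received compound plus 0.25 uM (final) NKH477 for 3 h at 37 °C.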

[16] = target: Beta-2 adrenergic receptor (Homo sapiens) (UniProt P07550); test: Adrenergic beta2 receptor (ADRB2) small molecule antagonists, cell-based qHTS assay (AID 1963592); also: series mostly up to about 92 µM; nearly all actives have a fitted effect of over 50% in size
Outline: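 Cells (CHO, stable ADRB2 overexpression) incubated 18-20hr at 37C; compounds added from DMSO; agonist mix (1nM isoproterenol, 100uM IBMX, 25uM Ro-20-1724) added; 0.5hr RT; d2-cAMP and anti-cAMP-cryptate added; 1hr RT; 665/615 nm read.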

[17] = target: Beta-2 adrenergic receptor (Homo sapiens) (UniProt P07550); test: Adrenergic beta2 receptor (ADRB2) small molecule agonists, cell-based qHTS assay (AID 1963593);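 also: CHO cells stably overexpressing human ADRB2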
Outline: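 CHO cells stably over-expressing ADRB2 were plated overnight at 37C, then dosed with compounds plus a stimulation mix containing 100uM IBMX and 25uM Ro-20-1724 for 0.5hr at room temperature. cAMP was measured by HTRF competition, 1hr.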

[18] = target: D(2) dopamine receptor (Homo sapiens) (UniProt P14416); test: Dopamine D2 receptor (DRD2) small molecule agonists, cell-based qHTS assay (AID 1963594); also: nearly all actives have a fitted effect of over 35% in size
Outline: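 HEK293 cells stably expressing human DRD2, pre-treated with PDE inhibitor Ro20-1724 (0.1 mM final) and compound 10 min at room temperature, then stimulated with NKH477 (200nM […]) for 30 min. cAMP read by HTRF (665/620 nm).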

[19] = target: D(2) dopamine receptor (Homo sapiens) (UniProt P14416); test: Dopamine D2 receptor (DRD2) small molecule antagonists, cell-based qHTS assay (AID 1963595; active = well fitted inhibition curve with a large enough effect in the signal ratio in the repeat runs, with a control signal flat; the % refers to the signal ratio)
Outline: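 Stable D2 receptor HEK293 line, 24 h after seeding. Compound preincubated 10 min, then quinpirole (12 nM) with forskolin analogue NKH477 (200 nM), 30 min, room temperature. Detection by time-resolved FRET of cAMP.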

[20] = cAMP Responsive Elements (CRE) small molecule agonists, cell-based qHTS assay (AID 1963590)
Outline: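 HEK 293T CRE-bla, 2,000 cells/well, 18 h preincubation 37 C/5% CO2; cpds (DMSO) pinned, 3 h; LiveBLAzer B/G FRET substrate, 2 h RT.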

Chain of Gonadotropin-releasing hormone receptor (Homo sapiens) (P30968 whole entry, looked up): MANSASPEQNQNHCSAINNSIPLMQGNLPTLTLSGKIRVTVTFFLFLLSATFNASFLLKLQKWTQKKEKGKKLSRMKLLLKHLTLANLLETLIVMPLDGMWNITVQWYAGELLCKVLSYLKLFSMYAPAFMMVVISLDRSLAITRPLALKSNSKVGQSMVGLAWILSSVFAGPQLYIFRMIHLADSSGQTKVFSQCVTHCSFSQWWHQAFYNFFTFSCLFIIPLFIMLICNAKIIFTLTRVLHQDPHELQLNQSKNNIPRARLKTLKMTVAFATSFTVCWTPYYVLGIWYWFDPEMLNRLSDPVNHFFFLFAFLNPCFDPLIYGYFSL
Chain of Muscarinic acetylcholine receptor M1 (Homo sapiens) (P11229 whole entry, looked up): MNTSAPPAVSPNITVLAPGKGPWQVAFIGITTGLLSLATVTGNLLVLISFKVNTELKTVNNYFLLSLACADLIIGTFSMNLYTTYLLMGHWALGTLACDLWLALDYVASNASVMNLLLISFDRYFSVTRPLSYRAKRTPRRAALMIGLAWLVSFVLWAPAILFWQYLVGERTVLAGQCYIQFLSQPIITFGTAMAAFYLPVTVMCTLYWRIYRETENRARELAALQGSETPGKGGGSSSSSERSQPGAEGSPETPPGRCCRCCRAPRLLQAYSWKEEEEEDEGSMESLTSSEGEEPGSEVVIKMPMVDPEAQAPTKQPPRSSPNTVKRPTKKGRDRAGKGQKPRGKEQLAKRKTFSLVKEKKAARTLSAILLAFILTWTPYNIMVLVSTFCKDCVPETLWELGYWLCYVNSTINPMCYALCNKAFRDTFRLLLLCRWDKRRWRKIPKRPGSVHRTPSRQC
Chain of KiSS-1 receptor (Homo sapiens) (Q969F8 whole entry, looked up): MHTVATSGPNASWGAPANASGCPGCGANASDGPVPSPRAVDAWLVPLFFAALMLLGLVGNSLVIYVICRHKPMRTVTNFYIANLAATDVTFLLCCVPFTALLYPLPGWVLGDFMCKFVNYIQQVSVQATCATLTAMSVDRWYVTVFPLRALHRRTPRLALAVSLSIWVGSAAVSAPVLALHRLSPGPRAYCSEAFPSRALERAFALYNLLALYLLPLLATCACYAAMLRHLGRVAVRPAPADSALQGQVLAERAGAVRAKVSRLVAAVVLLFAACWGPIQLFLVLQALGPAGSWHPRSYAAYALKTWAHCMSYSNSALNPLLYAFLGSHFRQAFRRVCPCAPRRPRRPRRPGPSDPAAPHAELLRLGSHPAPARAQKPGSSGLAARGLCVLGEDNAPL
Chain of 5-hydroxytryptamine receptor 2A (Homo sapiens) (P28223 whole entry, looked up): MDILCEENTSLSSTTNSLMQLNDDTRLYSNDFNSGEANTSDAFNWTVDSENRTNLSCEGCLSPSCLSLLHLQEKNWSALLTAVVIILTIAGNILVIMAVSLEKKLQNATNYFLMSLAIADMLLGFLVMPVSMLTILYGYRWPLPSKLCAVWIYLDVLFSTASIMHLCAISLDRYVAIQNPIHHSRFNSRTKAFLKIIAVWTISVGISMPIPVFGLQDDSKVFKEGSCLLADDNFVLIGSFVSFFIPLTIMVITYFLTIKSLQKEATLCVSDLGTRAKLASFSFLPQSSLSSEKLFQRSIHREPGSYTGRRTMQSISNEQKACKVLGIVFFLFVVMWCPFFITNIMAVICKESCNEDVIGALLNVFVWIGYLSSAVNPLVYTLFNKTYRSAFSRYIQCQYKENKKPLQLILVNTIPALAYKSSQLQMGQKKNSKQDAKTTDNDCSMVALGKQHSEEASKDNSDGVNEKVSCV
Chain of D(2) dopamine receptor (Homo sapiens) (P14416 whole entry, looked up): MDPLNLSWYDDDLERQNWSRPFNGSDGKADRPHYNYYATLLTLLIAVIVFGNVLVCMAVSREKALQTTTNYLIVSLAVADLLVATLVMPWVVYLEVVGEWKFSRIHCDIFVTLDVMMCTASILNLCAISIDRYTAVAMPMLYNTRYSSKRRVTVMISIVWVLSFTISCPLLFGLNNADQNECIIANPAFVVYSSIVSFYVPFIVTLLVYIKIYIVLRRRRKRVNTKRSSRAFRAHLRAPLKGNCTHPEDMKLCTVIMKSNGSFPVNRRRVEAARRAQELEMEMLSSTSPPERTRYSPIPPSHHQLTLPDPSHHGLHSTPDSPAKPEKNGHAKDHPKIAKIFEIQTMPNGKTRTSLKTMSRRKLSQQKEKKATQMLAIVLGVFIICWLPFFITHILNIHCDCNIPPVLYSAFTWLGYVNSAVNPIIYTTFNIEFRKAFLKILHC
Chain of Beta-2 adrenergic receptor (Homo sapiens) (P07550 whole entry, looked up): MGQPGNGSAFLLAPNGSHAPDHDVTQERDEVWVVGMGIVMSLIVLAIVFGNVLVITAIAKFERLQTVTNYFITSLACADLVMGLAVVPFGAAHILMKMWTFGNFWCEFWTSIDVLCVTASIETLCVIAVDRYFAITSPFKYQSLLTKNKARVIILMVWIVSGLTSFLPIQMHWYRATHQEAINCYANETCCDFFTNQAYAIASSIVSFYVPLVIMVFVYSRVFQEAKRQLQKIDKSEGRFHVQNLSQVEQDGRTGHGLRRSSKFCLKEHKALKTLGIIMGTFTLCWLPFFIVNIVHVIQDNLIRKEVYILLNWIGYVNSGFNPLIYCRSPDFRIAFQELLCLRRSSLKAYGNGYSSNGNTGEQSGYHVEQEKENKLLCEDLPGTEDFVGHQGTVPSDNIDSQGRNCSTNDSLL

## CC(CN(C)C)C(C)(O)Cc1ccc(Cl)cc1 (stereo not given)
[1]
  Potency: inactive
[2]
  Potency: inactive
[3]
  outcome: inactive
[4]
  outcome: inactive
[5]
  Potency: inactive
[6]
  Potency: inactive
[7]
  Potency: inactive
[8]
  Potency: inactive
[9]
  Potency: inactive
[10]
  Potency: inactive
[11]
  Potency: inactive
[12]
  Potency: inactive
[13]
  Potency: inactive
[14]
  Potency: inactive
[15]
  Potency: inactive
[16]
  Potency: inactive
[17]
  Potency: inactive
[18]
  Potency: inactive
[19]
  Potency: inactive

## CC[N+](C)(CC)CCOC(=O)C(O)(c1ccccc1)C1CCCCC1 (stereo not given)
[1]
  Potency: inactive
[2]
  Potency: inactive
[3]
  outcome: inactive
[4]
  outcome: inactive
[5]
  Potency: inactive
[6]
  Potency: inactive
[7]
  Potency: inactive
[8]
  Potency: inactive
[9]
  Potency: inactive
[10]
  Potency: inactive
[11]
  Potency: inactive
[12]
  Potency: inactive
[13]
  Potency: inactive
[14]
  Potency: inactive
[15]
  Potency: inactive
[16]
  Potency: inactive
[18]
  Potency: inactive
[19]
  Potency: inactive

## FC(F)OC(Cl)C(F)(F)F (stereo not given)
[1]
  Potency: inactive
[2]
  Potency: inactive
[3]
  outcome: inactive
[4]
  outcome: inactive
[5]
  Potency: inactive
[6]
  Potency: inactive
[7]
  Potency: inactive
[8]
  Potency: inactive
[9]
  Potency: inactive
[10]
  Potency: inactive
[11]
  Potency: inactive
[12]
  Potency: inactive
[13]
  Potency: inactive
[14]
  Potency: inactive
[20]
  Potency: inactive
[15]
  Potency: inactive
[16]
  Potency: inactive
[18]
  Potency: inactive
[19]
  Potency: inactive

## CCOC(=O)COc1ccc(C)cc1
[1]
  Potency: inactive
[2]
  Potency: inactive
[3]
  outcome: inactive
[4]
  outcome: inactive
[5]
  Potency: inactive
[6]
  Potency: inactive
[7]
  Potency: inactive
[8]
  Potency: inactive
[9]
  Potency: inactive
[10]
  Potency: inactive
[11]
  Potency: inactive
[12]
  Potency: inactive
[14]
  Potency: inactive
[15]
  Potency: inactive
[16]
  Potency: inactive
[18]
  Potency: inactive
[19]
  Potency: inactive

## Cc1ccc(N)nc1
[1]
  Potency: inactive
[2]
  Potency: inactive
[3]
  outcome: inactive
[4]
  outcome: inactive
[5]
  Potency: inactive
[6]
  Potency: inactive
[7]
  Potency: inactive
[8]
  Potency: inactive
[9]
  Potency: inactive
[10]
  Potency: inactive
[11]
  Potency: inactive
[12]
  Potency: inactive
[14]
  Potency: inactive
[15]
  Potency: inactive
[16]
  Potency: inactive
[18]
  Potency: inactive
[19]
  Potency: inactive

## CCCCCCCCCCCCCCCCCC(=O)OCCCCCCCCCCCCCC(C)C
[1]
  Potency: inactive
[2]
  Potency: inactive
[3]
  outcome: inactive
[4]
  outcome: inactive
[5]
  Potency: inactive
[6]
  Potency: inactive
[7]
  Potency: inactive
[8]
  Potency: inactive
[9]
  Potency: inactive
[10]
  Potency: inactive
[11]
  Potency: inactive
[13]
  Potency: inactive
[14]
  Potency: inactive
[20]
  Potency: inactive
[15]
  Potency: inactive
[16]
  Potency: inactive
[18]
  Potency: inactive
[19]
  Potency: inactive

## CNC(=O)c1ccccc1Sc1ccc2c(/C=C/c3ccccn3)n[nH]c2c1
[1]
  Potency: 84.1 nM (active)
[2]
  Potency: inactive
[3]
  outcome: inactive
[4]
  outcome: inactive
[5]
  Potency: inactive
[6]
  Potency: inactive
[7]
  Potency: inactive
[8]
  Potency: inactive
[9]
  Potency: inactive
[10]
  Potency: 1410 nM (active)
[11]
  Potency: inactive
[12]
  Potency: inactive
[14]
  Potency: inactive
[16]
  Potency: inactive
[17]
  Potency: inactive
[18]
  Potency: inactive
[19]
  Potency: inactive
